# In PubChem BioAssay (NCATS):
# Results filed as inconclusive are left out. Entries that show only a call come without a potency. Activity calls are given as the source filed them. Calls follow the shape of the dose curve; as a rule, active = well fitted curve in the direction sought with a large enough effect; inconclusive = small, poorly fitted or top-dose-only effect, or another doubt; inactive = no such curve, though single readings can be large; an effect the other way counts as inactive or inconclusive.
# Experiments:
# [1] = biological target: Calcium and integrin-binding protein 1 (Homo sapiens) (UniProt Q99828); test: Primary qHTS for Identification of Calcium Integrin Binding Protein 1 (CIB1) Competitor (AID 1508620);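 also: GST tagged CIB1 binding a fluorescein labelled alphaIIb integrin peptide tracer; top concentration of the series differs between compounds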
# Sequence of Calcium and integrin-binding protein 1 (Homo sapiens) (Q99828 whole entry, looked up): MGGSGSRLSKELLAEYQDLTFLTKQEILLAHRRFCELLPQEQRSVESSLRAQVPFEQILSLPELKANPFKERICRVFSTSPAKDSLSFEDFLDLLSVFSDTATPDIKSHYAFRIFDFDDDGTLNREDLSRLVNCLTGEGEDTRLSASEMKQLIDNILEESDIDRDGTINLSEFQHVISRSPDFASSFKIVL
# How it was run: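 Fluorescence polarization competition: GST-tagged CIB1 (1 uM final) preincubated with compound 15 min at room temperature, then FITC-labelled alphaIIb peptide (100 nM final) added. After 15 min at room temperature, polarization read at Ex 480/Em 540.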
# [2] = Primary qHTS for small molecule stabilizers of the endoplasmic reticulum resident proteome: Secreted ER Calcium Modulated Protein (SERCaMP) assay (AID 1508630)
# How it was run: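 The SH-SY5Y reporter protocol was run at 3 concentrations up to 38.3 uM (primary) or 11 concentrations (follow-up): 16 h compound, 100 nM thapsigargin for 4 h, then extracellular luciferase luminescence.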
Structure (SMILES),Potency [1],outcome [2]
CCOC(=O)N1CCN([N+]([O-])=NOc2ccc([N+](=O)[O-])cc2[N+](=O)[O-])CC1,inactive,inactive
O=c1c(O)c(-c2ccc(O)c(O)c2)oc2cc(O)ccc12,inactive,inactive
N#Cc1ccc(COC[C@H]2O[C@@H](n3c(NCc4ccc(Cl)c(Cl)c4)nc4c(N)ncnc43)[C@@H](O)[C@@H]2O)cc1,inactive,inactive
CC(=O)OCC(=O)[C@@]1(O)CC[C@H]2[C@@H]3CCC4=CC(=O)CC[C@]4(C)[C@@H]3C(=O)C[C@@]21C,inactive,inactive
C=CCNC1=C2C[C@@H](C)C[C@H](OC)[C@@H](O)[C@@H](C)C=C(C)[C@H](OC(N)=O)[C@@H](OC)C=CC=C(C)C(=O)NC(=CC1=O)C2=O,inactive,inactive
CC(=O)N[C@H]1[C@@H]([C@H](O)[C@H](O)CO)OC(C(=O)O)=C[C@@H]1N=C(N)N,inactive,inactive
Cc1[nH]c(C=C2C(=O)Nc3ccccc32)c(C)c1CCC(=O)O,inactive,inactive
CCN(CC)CCNC(=O)c1c(C)[nH]c(C=C2C(=O)Nc3ccc(F)cc32)c1C,inactive,inactive
CCCNC(=O)[C@H]1O[C@H]1C(=O)N[C@H](C(=O)N1CCC[C@@H]1C(=O)OC)C(C)CC (some centres not stated),inactive,inactive
CC(C)(O)CC[C@@H](O)[C@](C)(O)[C@H]1CC[C@@]2(O)C3=CC(=O)[C@@H]4C[C@@H](O)[C@@H](O)C[C@]4(C)[C@@H]3CC[C@]12C,inactive,inactive
O=C1NC(=O)[C@@H](c2cn3c4c(cccc24)CCC3)[C@H]1c1c[nH]c2ccccc12,inactive,inactive
COc1cc(N2CCC(C(N)=O)CC2)ccc1Nc1nc(N)c(Cl)c(Nc2ccccc2S(=O)(=O)C(C)C)n1,inactive,inactive
CC(C=CC=C(C)C=CC1=C(C)CCCC1(C)C)=CC=CC=C(C)C=CC=C(C)C=CC1=C(C)CCCC1(C)C,inactive,inactive
CC(C)OC(=O)[C@H](C)N[P@](=O)(OC[C@H]1O[C@@H](n2ccc(=O)[nH]c2=O)[C@](C)(F)[C@H]1O)Oc1ccccc1,inactive,inactive
CC[C@H](CC[C@@H](C)[C@H]1CC[C@H]2[C@@H]3CC=C4C[C@@H](O)CC[C@]4(C)[C@@H]3CC[C@]12C)C(C)C,inactive,inactive
O=C(NCc1ccccc1)[C@H](Cc1ccccc1)NC(=O)[C@@H]1O[C@@H]1C(=O)NCCc1ccc(O)cc1,inactive,inactive

Structure (SMILES),Potency [1],outcome [2]
CC(=O)NCC(=O)N1[C@H]2CC[C@H]1c1cc(Nc3ncc(C(F)(F)F)c(NC4CCC4)n3)ccc12,inactive,inactive
Cc1ccc([N+](=O)[O-])cc1S(=O)(=O)N(C)N=Cc1cnc2ccc(Br)cn12,inactive,inactive
CO[C@@H]1[C@@H](O)[C@H](O)[C@@H](n2c3c(Cl)cccc3c3c4c(c5c6cccc(Cl)c6[nH]c5c32)C(=O)NC4=O)O[C@@H]1CO,inactive,inactive
CCOc1cc2ncc(C#N)c(Nc3ccc(OCc4ccccn4)c(Cl)c3)c2cc1NC(=O)C=CCN(C)C,inactive,inactive
CN[C@H]1[C@@H](O)[C@@H]2O[C@@H]3O[C@H](C)CC(=O)[C@]3(O)O[C@@H]2[C@@H](NC)[C@H]1O,inactive,inactive
N#CC(=C(O)c1ccc(Cl)cc1Cl)c1nc2cc(Cl)ccc2c(=O)[nH]1,inactive,inactive
Nc1nc(=O)n([C@H]2CSC(CO)O2)cc1F (some centres not stated),inactive,inactive
CC(C)c1cc(C(C)C)c(CC(=O)NS(=O)(=O)Oc2c(C(C)C)cccc2C(C)C)c(C(C)C)c1,inactive,inactive
OCC(O)C(O)C(O)CO (configuration not stated),inactive,inactive
C[C@H]1O[C@H](O[C@H]2[C@H](O)[C@@H](O)[C@@H](O[C@H]3[C@H](O)[C@@H](O)C(O)O[C@H]3CO)O[C@H]2CO)[C@H](O)[C@@H](O)[C@H]1N[C@H]1C=C(CO)[C@@H](O)[C@H](O)[C@@H]1O (some centres not stated),inactive,inactive
CC(=O)O[C@H]1C[C@@H]2CC[C@H]3[C@H]4C[C@H]([N+]5(C)CCCCC5)[C@@H](OC(C)=O)[C@@]4(C)CC[C@@H]3[C@@]2(C)C[C@H]1N1CCCCC1,inactive,inactive
NC[C@H]1O[C@H](O[C@H]2[C@@H](O)[C@@H](O[C@H]3O[C@H](CO)[C@@H](O)[C@H](N)[C@@H]3O)[C@H](N)C[C@@H]2N)[C@H](N)C[C@H]1O,inactive,inactive
O=C(O)[C@H](CC(=O)N1C[C@@H]2CCCC[C@H]2C1)Cc1ccccc1,inactive,inactive
CC(=O)O[C@@]12CO[C@H]1C[C@H](O)[C@@]1(C)C(=O)[C@H](O)C3=C(C)[C@@H](OC(=O)C(O)[C@@H](NC(=O)OC(C)(C)C)c4ccccc4)C[C@@](O)([C@@H](OC(=O)c4ccccc4)[C@@H]21)C3(C)C (some centres not stated),inactive,inactive
C[C@H]1C[C@H]2[C@@H]3CCC4=CC(=O)C=C[C@]4(C)[C@@H]3C(=O)C[C@]2(C)[C@@]1(O)C(=O)CO,inactive,inactive
